The nature of test [1]: qHTS assay to identify small molecule antagonists of the thyroid receptor (TR) signaling pathway - cell viability counter screen (AID 743064). Also: nearly all actives have a fitted effect of over 50% in size. Also: potency is read from the fitted curve at half-maximal effect. The gist of the method: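 GH3.TRE-Luc rat pituitary cells dosed after 4 hr plating, co-stimulated with T3 at 1 nM final, incubated 23.5 h at 37 C. Viability measured in the same wells by CellTiter-Fluor fluorescence after 30 min further at 37 C.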

Test [2] can be described thus: qHTS assay to identify small molecule antagonists of the thyroid receptor (TR) signaling pathway (AID 743065). Also: nearly all actives have a fitted effect of over 55% in size. Also: potency is read from the fitted curve at half-maximal effect. The gist of the method:
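GH3.TRE-Luc rat pituitary cells carrying two TR response elements driving luciferase were plated for 4 h, given compound plus 1 nM T3 (final), and incubated 23.5 h at 37 C. ONE-Glo luminescence measured reporter inhibition; CellTiter-Fluor fluorescence tracked cytotoxicity.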

Test [3] concerns thyroid hormone receptor (rat, GH3 cells). Nature of the test: qHTS assay to identify small molecule agonists of the thyroid receptor (TR) signaling pathway (AID 743066; calls by dose curve). (qHTS replaces the single test concentration by a dilution series.)
Test [4] concerns the target Estrogen receptor (Homo sapiens) (UniProt P03372). Nature of the test: qHTS assay to identify small molecule antagonists of the estrogen receptor alpha (ER-alpha) signaling pathway (AID 743069; active = well fitted curve in the direction sought with a large enough effect in the signal ratio in the repeat runs, not every such curve was filed as active; the % refers to the signal ratio). The gist of the method:
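Estradiol-stimulated ER-alpha-UAS-bla HEK293 cells, 18 hr compound exposure at 37C. LiveBLAzer B/G substrate, 2 hr RT, fluorescence read.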

Test [5] can be described thus: qHTS assay to identify small molecule antagonists of the estrogen receptor alpha (ER-alpha) signaling pathway - cell viability counter screen (AID 743074; calls by dose curve;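 also: HEK293 cells carrying ER-alpha-UAS-bla reporter stimulated with 17beta-estradiol; nearly all actives have a fitted effect of over 45% in size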).
For test [6], the target named is Estrogen receptor (Homo sapiens) (UniProt P03372). The test is described as follows: qHTS assay to identify small molecule agonists of the estrogen receptor alpha (ER-alpha) signaling pathway (AID 743075; calls by dose curve;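 also: HEK293 GripTite cells with ER-alpha and UAS-driven beta-lactamase reporter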; also: potency is read from the fitted curve at half-maximal effect).
Chain of Estrogen receptor (Homo sapiens) (P03372 whole entry, looked up): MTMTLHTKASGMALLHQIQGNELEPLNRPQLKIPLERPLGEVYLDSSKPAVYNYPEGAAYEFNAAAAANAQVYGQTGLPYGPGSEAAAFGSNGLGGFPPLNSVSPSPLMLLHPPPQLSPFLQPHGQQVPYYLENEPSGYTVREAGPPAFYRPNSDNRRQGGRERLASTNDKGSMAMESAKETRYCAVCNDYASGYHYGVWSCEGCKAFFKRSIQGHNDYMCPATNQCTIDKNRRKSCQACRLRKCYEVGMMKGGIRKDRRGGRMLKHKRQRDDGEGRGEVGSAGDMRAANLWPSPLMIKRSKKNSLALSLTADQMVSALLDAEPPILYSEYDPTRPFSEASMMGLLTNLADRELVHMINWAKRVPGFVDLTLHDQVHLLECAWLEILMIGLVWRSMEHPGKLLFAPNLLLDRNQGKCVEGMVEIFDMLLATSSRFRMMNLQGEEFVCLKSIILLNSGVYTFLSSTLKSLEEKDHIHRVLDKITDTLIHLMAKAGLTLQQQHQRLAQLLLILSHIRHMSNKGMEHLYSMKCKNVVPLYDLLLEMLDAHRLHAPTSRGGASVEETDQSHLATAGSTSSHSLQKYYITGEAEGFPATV
The target is the same in test [7]. Nature of the test: qHTS assay to identify small molecule agonists of the estrogen receptor alpha (ER-alpha) signaling pathway using the BG1 cell line (AID 743079). Also: nearly all actives have a fitted effect of over 20% in size. Also: potency is read from the fitted curve at half-maximal effect. The conditions noted are these: BG1Luc4E2 cells, ERE-luciferase agonist, 22 h.
Test [8] is described as follows: qHTS assay to identify small molecule antagonists of the estrogen receptor alpha (ER-alpha) signaling pathway using the BG1 cell line (AID 743080; calls by dose curve;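 also: BG1 cells stimulated with 17beta-estradiol alongside compound; nearly all actives have a fitted effect of over 25% in size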). The gist of the method: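 Readout is ONE-Glo luminescence, taken 30 min at room temperature after reagent addition, preceded by a CellTiter-Fluor viability read; BG1-Luc-4E2 cells had received compound and 17beta-estradiol for 21.5 h at 37 C.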

A short description of test [9]: qHTS assay to identify small molecule antagonists of the estrogen receptor alpha (ER-alpha) signaling pathway using the BG1 cell line - cell viability counter screen (AID 743081).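 Also: compound given together with 17beta-estradiol as the ER stimulus; nearly all actives have a fitted effect of over 45% in size.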
For another test, the target named is Aromatase (Homo sapiens) (UniProt P11511). The test is described as follows: qHTS assay to identify aromatase inhibitors (AID 743083). Also: nearly all actives have a fitted effect of over 55% in size.
Chain of Aromatase (Homo sapiens) (P11511 whole entry, looked up): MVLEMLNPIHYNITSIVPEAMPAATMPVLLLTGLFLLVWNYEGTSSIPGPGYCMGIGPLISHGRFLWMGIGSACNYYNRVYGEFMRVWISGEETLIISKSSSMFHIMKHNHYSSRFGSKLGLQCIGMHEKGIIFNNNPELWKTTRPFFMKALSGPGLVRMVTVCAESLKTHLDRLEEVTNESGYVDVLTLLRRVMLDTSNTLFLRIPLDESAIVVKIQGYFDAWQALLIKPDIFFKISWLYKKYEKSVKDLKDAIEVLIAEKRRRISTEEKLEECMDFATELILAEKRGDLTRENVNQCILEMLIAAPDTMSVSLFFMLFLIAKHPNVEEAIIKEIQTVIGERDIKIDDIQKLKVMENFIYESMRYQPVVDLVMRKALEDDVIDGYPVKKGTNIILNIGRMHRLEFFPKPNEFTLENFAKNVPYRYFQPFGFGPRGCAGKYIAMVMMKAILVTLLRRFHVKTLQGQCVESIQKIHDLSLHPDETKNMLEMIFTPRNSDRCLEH

Structures are written as SMILES. Several values for one entry are separate records, joined by “and”; a condition that tells them apart may be missing. Equal values may be shown once. Inconclusive results are not listed. Unmarked numbers belong to inactive results. Activity calls are given as the source filed them. Unless noted, calls follow the shape of the dose curve; as a rule, active = well fitted curve in the direction sought with a large enough effect in the repeat runs; inconclusive = weak or mixed curves; inactive = no such curve, though single readings can be large; an effect the other way counts as inactive or inconclusive.
% is scaled to controls: 0 for no effect and ±100 for the full control effect.

In the case of `Cc1ncc(CNC(=O)N(CCCl)N=O)c(N)n1`, the Potency result in [1], in [2], in test [3], in test [4], in test [6] and in test [8] was “inactive” each time. Moreover, the Potency result (in [9]; with Aromatase (Homo sapiens)) was “inactive” each time. Moreover, the molecule was classed as inactive in test [5]. In addition, the activation in [7] (at 70.3 µM (top of the series)) was 12.7%.
Turning to `CNNC`, the Potency result in test [1], in [2], in test [3], in [4], in test [6] and in test [9] was “inactive” in each case. For the same molecule, the Potency result in the test with Aromatase (Homo sapiens) is “inactive”. Moreover, the outcome in [5] was inactive. Besides, the activation in test [7] (at 95 µM (top of the series)) is -3.86%.
On to `CCCCCCI`, for which the Potency result in test [1], in test [2], in [3], in [4], in test [6] and in test [8] was “inactive” throughout. Moreover, the Potency entry (in test [9]; with Aromatase (Homo sapiens)) was “inactive” each time. Moreover, the molecule was classed as inactive in test [5]. In test [7] (at 70.3 µM (top of the series)), the activation was 1.45%.
Consider `CCCCc1c(C)nc(NCC)[nH]c1=O`, for which the Potency result in [1], in [2], in test [3], in test [4], in test [6] and in test [9] was “inactive” throughout. In the test with Aromatase (Homo sapiens), the Potency result was “inactive”. Moreover, in test [5], the result was inactive. Also, the activation in test [7] (at 70.3 µM (top of the series)) is 0.176%.
In the case of `Cc1nc(N)nc(N)n1`, the Potency entry in [1], in test [2], in test [3], in test [4], in test [6] and in test [8] was “inactive” each time. Further, the Potency entry (in test [9]; in the test with Aromatase (Homo sapiens)) was “inactive” in each case. Further, in test [5], the result was inactive. Also, in test [7] (at 95 µM (top of the series)), the activation is 2.81%.
Regarding `OC(c1ccc(F)cc1)(c1cncnc1)c1ccccc1Cl` (centres undefined), the Potency result in test [1], in [2], in test [3], in test [4], in test [8] and in test [9] was “inactive” in each case. The result in test [5] was inactive. For the same molecule, the Potency in test [6] is 49 µM [activator] (active).
As for `CC(=O)C(Cl)Cl`, the Potency entry in test [1], in test [2], in [3], in test [4], in test [6] and in [9] was “inactive” each time. The Potency entry with Aromatase (Homo sapiens) was “inactive”. Moreover, the outcome in test [5] was inactive. Further, in test [7] (at 95 µM (top of the series)), the activation was 0.96%.
As to `C[N+](C)=CCl`, the Potency result in test [1], in test [2], in test [3], in [4], in test [6] and in test [8] was “inactive” in each case. For the same molecule, the Potency entry (in [9]; in the test with Aromatase (Homo sapiens)) was “inactive” in each case. Besides, the outcome in test [5] was inactive. Also, the activation in test [7] (at 70.3 µM (top of the series)) was 20.5%.
Take `C1CCC(C2CCCCC2)CC1`: the Potency result in [1], in test [2], in test [3], in [4], in test [6] and in [9] was “inactive” each time. For the same molecule, the Potency result with Aromatase (Homo sapiens) is “inactive”. Besides, in [5], the result was inactive. Also, the activation in test [7] (at 70.3 µM (top of the series)) was -17.5%.
Turning to `C[N+](=O)[O-]`, the Potency result in [1], in [2], in [3], in test [4], in test [6] and in test [8] was “inactive” in each case. Further, the Potency result (in test [9]; in the test with Aromatase (Homo sapiens)) was “inactive” each time. Besides, in [5], the molecule was classed as inactive. The activation in test [7] (at 70.3 µM (top of the series)) was 0.916%.
As for `CCCCP(CCCC)CCCC`, the Potency result in test [1], in test [2], in [3], in test [4], in [6] and in [8] was “inactive” each time. In addition, the Potency entry (in [9]; with Aromatase (Homo sapiens)) was “inactive” in each case. Further, in test [5], the result was inactive. Further, the activation in test [7] (at 70.3 µM (top of the series)) was 0.877%.
As for `O=C(N[C@H]1CN2CCC1CC2)c1cc2ccoc2cn1`, the Potency entry in test [1], in test [2], in [3], in test [4], in test [6] and in [8] was “inactive” throughout. Also, the Potency result (in test [9]; with Aromatase (Homo sapiens)) was “inactive” each time. Moreover, in [5], the result was inactive. Further, the activation in test [7] (at 70.3 µM (top of the series)) is -3.48%.
On to `CCS(=O)(=O)C(C)(C)S(=O)(=O)CC`, for which the Potency result in [1], in [2], in [3], in [4], in test [6] and in [8] was “inactive” throughout. Besides, the Potency entry (in test [9]; with Aromatase (Homo sapiens)) was “inactive” in each case. For the same molecule, the call in [5] was inactive. In test [7] (at 70.3 µM (top of the series)), the activation is 0.0569%.
As for `CCOP(=S)(OCC)SCSc1ccc(Cl)cc1`, the Potency entry in test [1], in test [2], in test [3], in test [4], in [6] and in [8] was “inactive” throughout. Also, the Potency entry (in test [9]; in the test with Aromatase (Homo sapiens)) was “inactive” throughout. Besides, the outcome in test [5] was inactive. Moreover, in [7], the Potency is 26.6 µM (active) and 24.3 µM (active).
`O=P(O)(Oc1ccccc1)Oc1ccccc1`: the Potency entry in test [1], in test [2], in [3], in test [4], in test [6] and in [9] was “inactive” in each case. For the same molecule, the Potency result in the test with Aromatase (Homo sapiens) is “inactive”. In test [5], the molecule was classed as inactive. Moreover, the activation in test [7] (at 70.3 µM (top of the series)) is 1.22%.
Turning to `C#CCN1C(=O)COc2cc(F)c(N3C(=O)C4=C(CCCC4)C3=O)cc21`, the Potency entry in [1], in test [2], in [3], in [4], in test [6] and in [9] was “inactive” each time. For the same molecule, the Potency result with Aromatase (Homo sapiens) was “inactive”. Also, the result in test [5] was inactive. The activation in [7] (at 70.3 µM (top of the series)) was -23.7%.
Consider `ClC(Br)Br`, for which the Potency result in test [1], in [2], in test [3], in test [4], in test [6] and in test [9] was “inactive” in each case. The Potency result with Aromatase (Homo sapiens) was “inactive”. Besides, the molecule was called inactive in test [5]. Also, the activation in [7] (at 70.3 µM (top of the series)) was 1.01%.
On to `O=[N+]([O-])c1cc(Cl)c(Cl)c(Cl)c1`, for which the Potency result in [1], in test [2], in [3], in test [4], in test [6] and in test [9] was “inactive” throughout. Further, the Potency entry with Aromatase (Homo sapiens) was “inactive”. The molecule was classed as inactive in test [5]. For the same molecule, the activation in [7] (at 70.3 µM (top of the series)) is 9.06%.
Regarding `CSc1nc(N=[N+]=[N-])nc(NC(C)C)n1`, the Potency result in test [1], in test [2], in [3], in test [4], in test [6] and in test [8] was “inactive” in each case. Also, the Potency result (in test [9]; with Aromatase (Homo sapiens)) was “inactive” throughout. The molecule was called inactive in test [5]. Besides, in test [7] (at 70.3 µM (top of the series)), the activation was 2.14%.
Turning to `CCOP(=S)(OCC)Oc1cc(-c2ccccc2)on1`, the Potency entry in [1], in test [2], in [3], in test [4], in test [6] and in test [9] was “inactive” throughout. Further, in the test with Aromatase (Homo sapiens), the Potency result is “inactive”. In test [5], the call was inactive. Moreover, the Potency in test [7] was 68.6 µM (active).
Regarding `CC(CC(C#N)(c1ccccc1)c1ccccc1)N(C)C` (centres undefined), the Potency in test [1] is 24.2 µM (active); in test [2], 30.5 µM (active). The Potency result (in test [3]; in test [4]; in [6]; in test [9]; with Aromatase (Homo sapiens)) was “inactive” in each case. In addition, the result in test [5] was inactive. Further, the activation in [7] (at 70.3 µM (top of the series)) is -6.75%.
Consider `CCC(Cl)[N+](=O)[O-]` (centres undefined), for which the Potency entry in test [1], in test [2], in [3], in test [4], in test [6] and in [8] was “inactive” in each case. The Potency result (in test [9]; with Aromatase (Homo sapiens)) was “inactive” in each case. In [5], the molecule was classed as inactive. The activation in [7] (at 95 µM (top of the series)) was -4.86%.
As to `Nc1cc2c3c(c1)C(c1ccccc1)=N[C@@H](NC(=O)c1cccnc1)C(=O)N3CC2`, the Potency result in [1], in test [2], in test [3], in test [4], in test [6] and in test [9] was “inactive” throughout. Besides, the Potency result with Aromatase (Homo sapiens) was “inactive”. In test [5], the molecule was called inactive. The activation in test [7] (at 70.3 µM (top of the series)) was -22.1%.
On to `CC1=NNC(=O)N(/N=C/c2cccnc2)C1`, for which the Potency result (in test [1]; in test [2]; in test [3]; in test [9]; in the test with Aromatase (Homo sapiens)) was “inactive” in each case. Moreover, in test [5], the molecule was classed as inactive.
Consider `COc1ccc(C(=O)N2CCCC2=O)cc1`, for which the Potency result (in test [1]; in [2]; in [3]; in test [9]; in the test with Aromatase (Homo sapiens)) was “inactive” each time. In addition, the call in test [5] was inactive.

(Values after PubChem BioAssay (Tox21).)
